This is part of a sample that, as a whole, favours compounds with a hit. Of some 79,000 tested, about 15% had one in any assay. The source made the active and inactive calls. No stated cut-off is given here; in the data, active means growth inhibition above about 70%; inactive means the rest.
Experiment: NCI Yeast Anticancer Drug Screen. Data for the rad50 strain (AID 155);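 further: 0% = growth of vehicle-only cultures of the same strain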
Conditions: S. cerevisiae rad50 strain growth inhibition; at 50.0 µM; active compounds read high
Method: Growth inhibition of yeast strains with defined genetic alterations is measured as a screen for potential anti-cancer activity. Selected strains with alterations in DNA damage repair or cell cycle control were exposed to compounds and growth inhibition was measured relative to vehicle treated controls. The strain used in this assay is rad50

With `CC[n+]1nc2ccccc2c(=Nc2ccccc2[N+](=O)[O-])[n-]1` as the compound, how does the growth inhibition read?
Its growth inhibition is 11.8% (inactive).

Which growth inhibition does the source give for `CN=C1N[N+]2=CCCCC2S1` (stereo not given) here?
Its growth inhibition is 17.8% (inactive).

For `OC(CNc1ccc(Cl)cc1)CN1CCOCC1` (stereo not given), which growth inhibition is on record?
The growth inhibition was 77.7% (active).

With `Cc1cccc(-c2c3ccccc3cc3ccccc23)c1` as the compound, how does the growth inhibition read?
Its growth inhibition is 6.35% (inactive).

For `c1ccc(N=C2SC(c3ccccc3)CN2C23CC4CC(CC(C4)C2)C3)cc1` (stereo not given), which growth inhibition is on record?
The growth inhibition was -18.4% (inactive).

For `CC(C)OC1(c2ccccc2)OC(c2ccccc2)=CC1=O` (stereo not given), which growth inhibition is on record?
The growth inhibition was 5.35% (inactive).

With `Cc1cccc(C)c1Nc1nc(C)c(C(=O)CC(=O)C(=O)Nc2c(C(C)C)cccc2C(C)C)s1` as the compound, how does the growth inhibition read?
Its growth inhibition is 18.3% (inactive).

With `CN(C)C(=O)c1cccc(C2CCCCC2)c1O` as the compound, how does the growth inhibition read?
Its growth inhibition is -10.8% (inactive).

Which growth inhibition does the source give for `CC(=O)OCC1OC(n2cnc3c(N)ncnc32)C(Nc2ccc([N+](=O)[O-])cc2[N+](=O)[O-])C(OC(C)=O)C1OC(C)=O` (stereo not given) here?
Its growth inhibition is 23.2% (inactive).

For `O=C1c2ccccc2C2(Br)C(=O)c3ccccc3C12Br` (stereo not given), which growth inhibition is on record?
Its growth inhibition is 98.6% (active).

Which growth inhibition does the source give for `N#C/C(=C1\OC(N)=C(c2ccc(Cl)cc2)C1=O)c1ccc(Cl)cc1` here?
The growth inhibition was 2.9% (inactive).

Which growth inhibition does the source give for `Nc1cccc(Oc2ccc([N+](=O)[O-])cc2)c1` here?
The growth inhibition was 16.9% (inactive).

Which growth inhibition does the source give for `O=c1c2cccnc2[nH]c2ccc3scnc3c12` here?
Its growth inhibition is -8.85% (inactive).

For `COC(=O)C1C2OC(C(Br)C2Br)C1C(=O)O` (stereo not given), which growth inhibition is on record?
The growth inhibition was -6.2% (inactive).

Which growth inhibition does the source give for `O=C(O)C1CCCCC1O` (stereo not given) here?
Its growth inhibition is -11.6% (inactive).

Which growth inhibition does the source give for `CN(C)c1ccc(SSc2ccc(N(C)C)cc2)cc1` here?
The growth inhibition was -6.9% (inactive).

With `S=C(NCc1ccc(Cl)c(Cl)c1)Nc1ccccc1` as the compound, how does the growth inhibition read?
Its growth inhibition is 98% (active).

For `O=C(CCCCl)c1ccc(O)cc1`, which growth inhibition is on record?
The growth inhibition was -29.4% (inactive).

Which growth inhibition does the source give for `COC(=O)c1c(C(=O)Nc2ccc(Cl)cc2)c(C)n(NC(N)=O)c1C` here?
Its growth inhibition is -6.45% (inactive).

Which growth inhibition does the source give for `COc1cccc(C=Nc2ccc(N(C)C)cc2)c1O.COc1cccc(C=Nc2ccc(N(C)C)cc2)c1O.[Co]` here?
Its growth inhibition is 31.4% (inactive).

For `CC(C)[N+](=C1O[B-](c2ccccc2)(c2ccccc2)O[B-]1(c1ccccc1)[C+]1CCCCC1)C(C)C` (stereo not given), which growth inhibition is on record?
The growth inhibition was -51.1% (inactive).

With `Clc1ccc2cc3ccccc3cc2c1` as the compound, how does the growth inhibition read?
Its growth inhibition is -16.7% (inactive).

Which growth inhibition does the source give for `CC1Cn2c(nccc2=O)S1` (stereo not given) here?
The growth inhibition was -15.1% (inactive).

With `CC(=O)O[C@H]1CC[C@@]2(C)C(=CC[C@H]3[C@@H]4CC[C@H](c5cc(C(F)(F)F)n(C(C)=O)n5)[C@@]4(C)CC[C@@H]32)C1` as the compound, how does the growth inhibition read?
Its growth inhibition is 11.3% (inactive).

With `CCCCCCCCCCCCP(=O)(O)O` as the compound, how does the growth inhibition read?
The growth inhibition was -8.2% (inactive).

Which growth inhibition does the source give for `Cc1ccccc1-c1nnc(-c2ccc3ccccc3c2)o1` here?
Its growth inhibition is 7.3% (inactive).

For `CCN(CC)CC(C)C(O)(Cc1ccccc1)c1ccc(Cl)cc1` (stereo not given), which growth inhibition is on record?
The growth inhibition was 21.4% (inactive).

For `CCOC1C=CCCC1` (stereo not given), which growth inhibition is on record?
Its growth inhibition is -1.75% (inactive).

For `Cc1ccc(C(C)(C)C)c2oc(=O)cc(C)c12`, which growth inhibition is on record?
Its growth inhibition is 20.2% (inactive).

With `CC(=O)OC1C(C)OC(OC(=O)C2CCC3C(C2)OC2(CC(OC(=O)/C=C/c4ccccc4)C(C)CO2)C32CO2)C(OC2OC(C)C(O)C(O)C2O)C1O` (stereo not given) as the compound, how does the growth inhibition read?
Its growth inhibition is 1.3% (inactive).

With `CN1CC=C(C#CC(C)(C)O)CC1` as the compound, how does the growth inhibition read?
Its growth inhibition is -13% (inactive).

With `CN(C)C(=O)Sc1ccc([N+](=O)[O-])cc1Cl` as the compound, how does the growth inhibition read?
The growth inhibition was 15.4% (inactive).

Which growth inhibition does the source give for `CC(=O)OCC1OC(Cl)C(OC(=O)C(Cl)(Cl)Cl)C(OC(C)=O)C1OC(C)=O` (stereo not given) here?
Its growth inhibition is 2.8% (inactive).

For `COC1OC2COC(c3ccccc3)OC2C(O)C1N=[N+]=[N-]` (stereo not given), which growth inhibition is on record?
The growth inhibition was 3.4% (inactive).

With `CCCCCCN(CCCCCC)C(=S)N/N=C(\C)c1ccccn1` as the compound, how does the growth inhibition read?
Its growth inhibition is 85% (active).

Which growth inhibition does the source give for `CC(C)=CCCc1ccc2c(c1)C(=O)c1cc3c(cc1C2=O)OCO3` here?
The growth inhibition was -13.9% (inactive).

Which growth inhibition does the source give for `CC[N+](C)(CC)Cc1ccc([NH-])c([NH-])c1.[Cl][Pt+2][Cl]` here?
Its growth inhibition is 35.1% (inactive).

For `CCCCCCCCCCCCCCCC(=O)NCC(=O)NC1C(CO)OC(Nc2ncnc3nc[nH]c23)C(O)C1O` (stereo not given), which growth inhibition is on record?
Its growth inhibition is 61.8% (inactive).

For `NNC(=O)Sc1ccccc1`, which growth inhibition is on record?
Its growth inhibition is -14.8% (inactive).

For `CN(C)c1nc2oc(-c3ccccc3)c(-c3ccccc3)c2c2nncn12`, which growth inhibition is on record?
Its growth inhibition is 9.65% (inactive).
